Growth data for 29 molecules are collected here from PubChem BioAssay (NCI).

Compounds without any hit were thinned out: in the full panel of roughly 83,000, 20% have a hit.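 Assay: single dose, 48 h. Readout: percent growth (0 = no net growth; negative = cell death). Active: <10.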 Values without a mark were called inactive. Calls of active or inactive are those of the source.

For the experiment, the system named is MDA-MB-468 breast. Briefly: NCI-60 one-dose screen, 48 h (100 = growth as untreated, 0 = no growth, -100 = all killed). The note with it: 10 µM unless noted.

For `O=C1c2ccccc2C(=O)N1OCc1ccccc1`, the growth is 125%.
Consider `O=[N+]([O-])c1ccc(-c2nnc(SCc3ccc(O)c4ncccc34)n2-c2ccccc2)cc1`, for which the growth is 19.9%.
As for `CCCCC/C(C)=N\NC(N)=S`, the figure is -6.78% (active); as for `NS(=O)(=O)Oc1ccc2nc(Nc3ccc(F)c(F)c3)ccc2c1`, 96.9%; as for `CC1=CSC2=NC(c3ccc(Cl)c(Cl)c3)=CC(c3ccc(Cl)cc3)N12` (centres undefined), -61.3% (active).
As for `CCCOC(=O)C(O)c1ccccc1` (centres undefined), the figure is 102%; as for `CCCCCCCCCCCCCCCC(=O)NS(=O)(=O)OC[C@H]1O[C@@H](n2cnc3c(N)ncnc32)[C@H](O)[C@@H]1O`, -51.5% (active).
As for `CCOc1ccc(NC(=S)N2CCC(CCCC3CCN(C(=S)Nc4ccc(OCC)cc4)CC3)CC2)cc1`, the figure is 58.7%; as for `CCCCCc1ccc(S(=O)(=O)Nc2cccc(-c3csc(NC(=O)CCCCCN4CCN(C)CC4)n3)c2)cc1`, 79%.
Take `COc1cc(-c2nc3ccccc3[nH]2)ccc1OCC(=O)N=Nc1c(O)[nH]c2ccc(Cl)cc12`: the growth is -78.9% (active).
In the case of `Cn1c(=O)c(F)c(Nc2ccc(I)cc2F)c2c(=O)n(C[C@@H](O)CO)cnc21`, the growth was 77.9%.
As for `COc1ccc(Cn2cc3c(c2-c2cc(OC)c(OC)c(OC)c2)CCc2cnoc2-3)cc1[N+](=O)[O-]`, the figure is -1.72% (active).
As for `Cn1c2c(c3ccc(Cl)cc31)-n1cccc1C2=O`, the figure is 104%.
As for `COc1ccc(C(=O)C2OC3=C(C(=O)CC(C)(C)C3)C2c2cccc(Oc3ccccc3)c2)cc1` (centres undefined), the figure is 94.3%; as for `COc1ccccc1CNCCCN1C(=O)c2ccc3c4c(ccc(c24)C1=O)C(=O)N(CCCNCCNCCCN)C3=O`, -56.2% (active).
On to `c1ccc(-c2c(-c3ccccc3)[n+](Cc3ccc4ccccc4c3)c(-c3cccc4ccccc34)n2Cc2ccc3ccccc3c2)cc1`, for which the growth is -62.3% (active).
As for `COc1ccc(-c2nc3sccn3c2-c2nc3c([nH]2)C(=O)c2ccccc2C3=O)cc1`, the figure is 95%.
Turning to `CN1C(=O)CCC(N2C(=O)c3cccc(NCCOCCOCCNC(=O)c4cc5c(o4)C(=O)c4ccccc4C5=O)c3C2=O)C1=O` (centres undefined), the growth is -28.3% (active).
As for `COc1cc(/C=C/C(=O)c2ccc(Cl)cc2)ccc1OS(=O)(=O)c1ccc(C)cc1`, the figure is 99.7%; as for `C=CC(C)C(C)(C)O` (centres undefined), 106%.
As for `O=[N+]([O-])c1ccc(-c2nc(N3CCOCC3)c3c4c(sc3n2)CCCC4)cc1`, the figure is 94.8%; as for `COC(=O)c1cc(-c2cc(OC)c(OC)c(OC)c2)[nH]c1N/N=C/c1c(Cl)cccc1Cl`, -9.15% (active).
`COc1ccc(-c2nc(C#N)c(NCC(c3ccco3)N3CCCC3)o2)cc1` (centres undefined): the growth is 49.2%.
As for `COc1cc(C(=O)Nc2cc(OC)c3ccn(C)c3c2)cc2c1C[C@]1(C)CC[C@@H](O)C(C)(C)[C@H]1O2`, the figure is 8.94% (active); as for `CCS(=O)(=O)N1CCN(c2ccc(Nc3ncc(C(N)=O)c(NC4CC4)n3)cc2)CC1`, 42.2%; as for `COc1ccc(C2CC(n3nnnc3-c3ccccc3)=NN2)cc1` (centres undefined), 64.5%.
As for `O=C1[C@H]2Cc3c([nH]c4ccccc34)[C@@H](c3ccc(Br)cc3)N2C(=O)CN1C1CCN(Cc2ccccc2)CC1`, the figure is -4.01% (active).
As for `Oc1ccccc1C=NCC1CCC(CN=Cc2ccccc2O)CC1` (centres undefined), the figure is 74.4%; as for `CCOC(=O)c1sc(-c2ccc(OS(=O)(=O)C[C@]34CCC(CC3=O)C4(C)C)c(C=O)c2)nc1C`, 3.2% (active).
